The record followed here is PubChem BioAssay.

Assay [1] can be described thus: rapamycin-like changes in RPL19A-GFP expression – cell-based, S. cerevisiae, multiplex flow cytometry, primary screen (AID 1862; in the data active = percent of DMSO control GFP below about 86%;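 note: lower values mimic rapamycin by blocking the RPL19A rise seen in DMSO cells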). As to conditions: S. cerevisiae RPL19A-GFP strain, flow cytometry fluorescence, 3 h; at 10 µM; stronger effect = lower value. On the technique in general: Flow cytometry measures light scatter and fluorescence of single cells or particles in a stream.

Assay [2] in a line: TOR pathway GLN3 branch reporter MEP2-GFP changes – S. cerevisiae, multiplex flow cytometry, primary screen (AID 1867;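 active = GFP response, as percent of the DMSO control, above the screen-wide mean plus 3 SD, about 139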;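 note: median GFP channel fluorescence of barcode-gated MEP2-GFP cells measured by flow cytometry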). Conditions: S. cerevisiae MEP2-GFP strain, 3 h, at 10 µM, stronger effect = higher value, 100% means same as DMSO wells.
Assay [3] can be described thus: TOR pathway RTG branch CIT2 reporter changes – S. cerevisiae, GFP fusion, multiplex flow cytometry, primary screen (AID 1870;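 active = percent response above a set limit, the screen-wide mean plus 3 SD, cut at about 130% in these data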;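 note: barcoded CIT2-GFP strain pooled with four other GFP strains with rapamycin as positive control; median GFP fluorescence per well over plate mean of DMSO wells so 100% = DMSO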). Conditions: S. cerevisiae CIT2-GFP expression, 3 h, at 10 µM, stronger effect = higher value.
Assay [4] is described as follows: TOR pathway LAP4-GFP level changes – S. cerevisiae, multiplex flow cytometry, primary screen (AID 1873). As to conditions: S. cerevisiae LAP4-GFP expression, 3 h, at 10 µM, stronger effect = higher value.
The nature of assay [5]: yeast AGP1-GFP level changes, GLN3 branch – cell-based, multiplex flow cytometry, S. cerevisiae, primary screen (AID 1887;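 active = GFP signal above the screen-wide mean plus 3 SD, that is over about 124.5% of the solvent control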;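 note: AGP1-GFP fusion strain of S. cerevisiae within a five-strain barcoded multiplex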). As to conditions: 3 h, at 10 µM, stronger effect = higher value.
The nature of assay [6]: reduced mouse 2C T cell binding to pMHC/ICAM-1 vesicles – MLPCN validation set, flow cytometry, LFA-1/ICAM-1 modulator project, pilot screen (AID 2523;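 active = response below a set limit, under 55% cells CD8-positive and vesicle-bound, and CD8 cells' 90th-percentile brightness under 279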;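 for vesicle binding response: mean PE anti-B7-1 fluorescence of CD8+ cells relative to row control; 100% = QL9-loaded vesicles with DMSO vehicle in the same plate row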). Conditions: 2C mouse CD8+ T cells, at 7 µM, stronger effect = lower value; double positive events: measured here: CD8+/vesicle+ event percentage.
Assay [7] has as its target Integrin beta-1 (Homo sapiens) + Integrin alpha-4 (Homo sapiens) (UniProt P13612+P05556). Put plainly: alpha4beta1 integrin LIBS antibody binding reduction – U937 cells, HUTS-21 mAb, flow cytometry, validation set, VLA-4 allosteric modulator project, pilot screen (AID 2674;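 active = inhibition above 50%, about 3 SD of the validation set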;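 note: antibody binding induced by the VLA-4 ligand LDV present at three times its Kd; 0% = LDV ligand with antibody and no compound and 100% = antibody without LDV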). Conditions: HUTS-21 LIBS mAb binding, at 6.7 µM, stronger effect = higher value, binding induced by LDV ligand.

The nature of assay [8]: calorie-restriction mimetic ROS inhibitors, yeast – validation compound set, pilot screen (AID 2706;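 active = superoxide response below 65% of plate, a cut near 3 SD across the whole screen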;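 note: yeast exposed to compound for one week at 30 degrees C before staining; 100% = mean of all compound wells on the same plate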). Conditions: S. cerevisiae aging, superoxide DHE fluorescence; at 10 µM; stronger effect = lower value.
Assay [9] has as its target Beta-adrenergic receptor kinase 1 (Homo sapiens) (UniProt P25098). Put plainly: GRK2 binders displacing RNA aptamer, biochemical, validation, human GRK2, bead flow cytometry (AID 488806;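 active = aptamer binding inhibition above 30%, about 3 SD of noise from non-fluorescent compounds; inactive = inhibition at or below 30%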). Conditions: bead-bound GRK2, FAM-aptamer displacement, at 10 µM, stronger effect = higher value.
Assay [10] has as its target Beta-2 adrenergic receptor (Homo sapiens) (UniProt P07550). Put plainly: agonist-induced loss of surface beta2AR – cell-based, FAP fluorogen, flow cytometry, validation set, pilot screen (AID 504459;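 active = percent response above 42, roughly 3 SD of non-fluorescent test compounds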;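 note: agonist-driven loss of surface beta2AR via internalization measured by FAP dye flow cytometry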). Conditions: Am2.2-beta2AR cells, at 10 µM, stronger effect = higher value.
Assay [11] has as its target AP-2 complex subunit beta (Homo sapiens) (UniProt P63010). The experiment in a line: beta-arrestin/AP2 interaction blockers – biochemical, validation set, GST-AP2 beads, flow cytometry, pilot screen (AID 504541;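 active = inhibition above 54%, about 3 SD of non-fluorescent compounds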;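 note: AP2 carries R879A mutation and is captured from E. coli lysate; bead-bound FITC arrestin peptide fluorescence measuring arrestin peptide binding to AP2; 0% = DMSO wells and 100% = excess unlabeled arrestin peptide control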). Conditions: FITC arrestin peptide, at 10 µM, stronger effect = higher value, AP2 beta2 appendage fragment, R879A mutant.
Assay [12] can be described thus: cytosolic pH regulators acting via V-ATPase – S. cerevisiae, pHLuorin, HTS validation (AID 504600; in the data active = response above about 15%;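 note: plate controls were DMSO for no effect and reference compound for full effect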). Conditions: V-ATPase proton transport, at 10 µM, stronger effect = higher value.
In assay [13] the test system is anti-desmoglein-3 scFv antibody binding to human DSG3. Put plainly: blockers of pathogenic pemphigus antibody–desmoglein-3 binding – biochemical, validation compound set, bead-based, flow cytometry, pilot screen (AID 588368;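 active = binding below the plate cutoff, the plate median minus 3 SD, with a reading above zero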;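 note: signal is the median channel fluorescence of bead-bound GFP antibody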). As to conditions: Protein G beads, DSG3-Fc, scFv-GFP binding, at 10 µM, stronger effect = lower value.
Assay [14] can be described thus: Nile Red efflux blockade in pump-expressing yeast – validation compound set, multiplex, phenotypic, pilot screen (AID 588506;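 active = efflux inhibition above 0.42, the validation set average plus 4 SD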;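 note: Nile Red retained in cells so higher fluorescence means more efflux inhibition; 0 = negative control wells and 1 = enniatin B 25 µM full block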). Conditions: S. cerevisiae pump-expressing triplex, Nile Red efflux flow cytometry; at 10 µM; stronger effect = higher value; the pumps come from Candida albicans.
The target in assay [15] is ATP-binding cassette sub-family B member 6 (Homo sapiens) (UniProt Q9NP58). Put plainly: blockers of ABCB6-driven porphyrin uptake – K562-ABCB6 cells, flow cytometry, validation set, pilot screen (AID 588550;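 active = inhibition above the screen-wide mean plus 3 SD, about 51%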;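 note: 0% = DMSO wells and 100% = benzethonium chloride 70 µM positive control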). Conditions: K562-ABCB6 porphyrin accumulation, 1 h, at 10 µM, stronger effect = higher value.
A short description of assay [16]: AML differentiation inducers, ER-HoxA9 marrow cells – cell-based, GFP/MAC1 double positive, flow cytometry, validation set, primary screen (AID 588685;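 active = differentiation response of at least 50%, scaled between solvent and reference control, from cells with both markers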;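 note: compound exposure lasts four days before antibody staining and flow analysis; 0% = DMSO wells and 100% = 5 µM fulvestrant positive control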). As to conditions: stronger effect = higher value, normalized: vehicle 0, fulvestrant 100.

Results filed as inconclusive are left out. Calls of active or inactive are those of the source.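 Rule for the calls, unless noted: active = GFP signal, as percent of the solvent control, above the screen mean plus 3 SD, about 149; inconclusive = no reading because the compound's own fluorescence upset strain identification; inactive = the rest.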

Sequence of Beta-adrenergic receptor kinase 1 (Homo sapiens) (P25098 whole entry, looked up): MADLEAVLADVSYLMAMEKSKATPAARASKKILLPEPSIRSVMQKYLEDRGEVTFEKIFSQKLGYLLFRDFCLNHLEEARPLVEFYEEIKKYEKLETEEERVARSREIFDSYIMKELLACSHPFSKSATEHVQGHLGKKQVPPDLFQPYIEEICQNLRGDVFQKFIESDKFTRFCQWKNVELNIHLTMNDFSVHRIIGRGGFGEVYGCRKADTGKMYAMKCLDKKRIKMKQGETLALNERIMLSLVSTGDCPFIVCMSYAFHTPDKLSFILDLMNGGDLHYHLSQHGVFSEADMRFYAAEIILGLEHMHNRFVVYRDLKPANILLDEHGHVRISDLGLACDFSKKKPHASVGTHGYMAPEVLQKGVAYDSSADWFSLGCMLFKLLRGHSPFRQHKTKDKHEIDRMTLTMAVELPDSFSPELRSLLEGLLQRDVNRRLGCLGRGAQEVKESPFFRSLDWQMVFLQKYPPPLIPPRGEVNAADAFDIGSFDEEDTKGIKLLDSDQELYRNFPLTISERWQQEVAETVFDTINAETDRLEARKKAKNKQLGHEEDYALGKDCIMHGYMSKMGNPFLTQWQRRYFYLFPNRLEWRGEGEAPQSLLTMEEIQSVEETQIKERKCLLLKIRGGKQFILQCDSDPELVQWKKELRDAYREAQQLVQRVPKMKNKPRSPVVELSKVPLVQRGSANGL
Sequence of Integrin beta-1 (Homo sapiens) + Integrin alpha-4 (Homo sapiens) (P05556 whole entry, looked up): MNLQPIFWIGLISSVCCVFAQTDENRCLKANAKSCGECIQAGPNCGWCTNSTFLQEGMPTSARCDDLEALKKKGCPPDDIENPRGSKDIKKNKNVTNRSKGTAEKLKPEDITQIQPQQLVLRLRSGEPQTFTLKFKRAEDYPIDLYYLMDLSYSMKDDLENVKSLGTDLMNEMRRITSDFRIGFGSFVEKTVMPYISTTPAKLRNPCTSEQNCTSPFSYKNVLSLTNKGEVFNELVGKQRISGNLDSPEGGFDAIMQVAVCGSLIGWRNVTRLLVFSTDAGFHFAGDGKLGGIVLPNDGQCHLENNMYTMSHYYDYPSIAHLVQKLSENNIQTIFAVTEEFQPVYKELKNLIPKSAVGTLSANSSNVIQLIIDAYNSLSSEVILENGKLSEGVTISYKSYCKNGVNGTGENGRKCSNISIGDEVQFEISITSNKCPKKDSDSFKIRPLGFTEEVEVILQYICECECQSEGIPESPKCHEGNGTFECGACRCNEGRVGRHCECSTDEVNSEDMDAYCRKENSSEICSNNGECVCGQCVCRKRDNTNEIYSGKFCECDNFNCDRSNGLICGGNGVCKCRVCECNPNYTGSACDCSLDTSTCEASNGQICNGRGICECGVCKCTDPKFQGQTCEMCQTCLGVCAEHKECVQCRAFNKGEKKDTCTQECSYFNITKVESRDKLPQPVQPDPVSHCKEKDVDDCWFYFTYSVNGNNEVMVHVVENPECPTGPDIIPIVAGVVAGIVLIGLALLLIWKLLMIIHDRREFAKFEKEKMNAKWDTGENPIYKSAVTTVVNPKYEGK
Sequence of Integrin beta-1 (Homo sapiens) + Integrin alpha-4 (Homo sapiens) (P13612 whole entry, looked up): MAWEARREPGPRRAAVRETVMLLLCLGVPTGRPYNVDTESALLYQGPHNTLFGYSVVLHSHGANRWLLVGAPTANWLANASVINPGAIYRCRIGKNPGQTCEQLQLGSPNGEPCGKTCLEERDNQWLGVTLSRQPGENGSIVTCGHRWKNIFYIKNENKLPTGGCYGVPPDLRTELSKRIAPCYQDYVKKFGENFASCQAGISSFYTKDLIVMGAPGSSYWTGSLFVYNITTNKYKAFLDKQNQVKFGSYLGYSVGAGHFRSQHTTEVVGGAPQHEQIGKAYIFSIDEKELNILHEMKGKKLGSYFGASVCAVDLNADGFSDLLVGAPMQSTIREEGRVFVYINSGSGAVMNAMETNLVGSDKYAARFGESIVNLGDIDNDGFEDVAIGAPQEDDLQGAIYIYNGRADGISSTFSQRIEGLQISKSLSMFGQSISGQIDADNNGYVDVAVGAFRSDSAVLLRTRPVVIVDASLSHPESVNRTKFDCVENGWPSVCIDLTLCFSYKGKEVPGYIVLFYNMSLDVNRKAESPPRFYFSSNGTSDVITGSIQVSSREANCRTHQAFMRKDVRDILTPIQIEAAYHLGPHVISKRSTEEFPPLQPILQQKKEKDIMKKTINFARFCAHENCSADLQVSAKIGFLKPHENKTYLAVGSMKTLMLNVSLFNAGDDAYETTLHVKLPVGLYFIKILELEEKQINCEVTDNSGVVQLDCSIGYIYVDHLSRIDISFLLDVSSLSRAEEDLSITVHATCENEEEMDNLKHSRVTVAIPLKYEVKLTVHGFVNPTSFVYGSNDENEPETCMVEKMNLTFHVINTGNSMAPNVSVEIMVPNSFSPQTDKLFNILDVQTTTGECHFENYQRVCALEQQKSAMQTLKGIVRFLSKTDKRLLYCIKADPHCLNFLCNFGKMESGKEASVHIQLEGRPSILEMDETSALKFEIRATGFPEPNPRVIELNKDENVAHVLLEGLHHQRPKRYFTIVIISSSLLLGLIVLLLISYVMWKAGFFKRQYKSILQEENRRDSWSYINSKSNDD
Sequence of Beta-2 adrenergic receptor (Homo sapiens) (P07550 whole entry, looked up): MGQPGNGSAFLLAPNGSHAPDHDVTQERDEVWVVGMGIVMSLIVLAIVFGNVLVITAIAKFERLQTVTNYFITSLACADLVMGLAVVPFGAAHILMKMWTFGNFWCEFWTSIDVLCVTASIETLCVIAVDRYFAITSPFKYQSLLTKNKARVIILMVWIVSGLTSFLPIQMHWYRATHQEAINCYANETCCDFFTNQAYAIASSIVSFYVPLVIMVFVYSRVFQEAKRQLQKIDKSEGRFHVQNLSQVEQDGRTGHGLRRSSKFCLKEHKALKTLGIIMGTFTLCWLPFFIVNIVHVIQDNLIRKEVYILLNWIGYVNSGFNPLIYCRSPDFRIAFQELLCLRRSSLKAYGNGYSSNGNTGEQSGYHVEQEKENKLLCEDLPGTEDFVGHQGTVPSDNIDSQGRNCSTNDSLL
Sequence of AP-2 complex subunit beta (Homo sapiens) (P63010 whole entry, looked up, the tested form may be a part, one chain of several): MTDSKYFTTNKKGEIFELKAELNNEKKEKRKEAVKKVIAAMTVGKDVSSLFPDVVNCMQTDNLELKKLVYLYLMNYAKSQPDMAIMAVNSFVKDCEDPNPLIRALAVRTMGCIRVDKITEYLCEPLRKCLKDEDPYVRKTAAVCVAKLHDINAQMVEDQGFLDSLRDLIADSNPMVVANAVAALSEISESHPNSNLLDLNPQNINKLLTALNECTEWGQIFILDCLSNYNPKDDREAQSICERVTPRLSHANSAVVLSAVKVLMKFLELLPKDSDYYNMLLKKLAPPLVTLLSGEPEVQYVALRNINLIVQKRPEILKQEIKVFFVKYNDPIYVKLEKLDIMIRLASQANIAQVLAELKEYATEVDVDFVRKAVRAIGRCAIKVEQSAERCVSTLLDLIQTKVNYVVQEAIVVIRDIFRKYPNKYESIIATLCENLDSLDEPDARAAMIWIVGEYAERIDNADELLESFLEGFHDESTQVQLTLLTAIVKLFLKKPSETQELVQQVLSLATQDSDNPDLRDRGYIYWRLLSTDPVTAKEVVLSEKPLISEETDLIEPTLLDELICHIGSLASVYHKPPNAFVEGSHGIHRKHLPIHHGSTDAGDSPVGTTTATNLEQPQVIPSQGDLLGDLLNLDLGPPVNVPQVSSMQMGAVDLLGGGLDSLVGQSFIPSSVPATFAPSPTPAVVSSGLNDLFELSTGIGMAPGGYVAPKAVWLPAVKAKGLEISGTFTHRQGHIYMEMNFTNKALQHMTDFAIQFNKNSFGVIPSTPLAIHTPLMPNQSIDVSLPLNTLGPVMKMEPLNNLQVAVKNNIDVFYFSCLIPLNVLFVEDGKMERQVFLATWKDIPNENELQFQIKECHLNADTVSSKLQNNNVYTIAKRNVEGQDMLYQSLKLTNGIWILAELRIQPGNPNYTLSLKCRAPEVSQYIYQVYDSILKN
Sequence of ATP-binding cassette sub-family B member 6 (Homo sapiens) (Q9NP58 whole entry, looked up): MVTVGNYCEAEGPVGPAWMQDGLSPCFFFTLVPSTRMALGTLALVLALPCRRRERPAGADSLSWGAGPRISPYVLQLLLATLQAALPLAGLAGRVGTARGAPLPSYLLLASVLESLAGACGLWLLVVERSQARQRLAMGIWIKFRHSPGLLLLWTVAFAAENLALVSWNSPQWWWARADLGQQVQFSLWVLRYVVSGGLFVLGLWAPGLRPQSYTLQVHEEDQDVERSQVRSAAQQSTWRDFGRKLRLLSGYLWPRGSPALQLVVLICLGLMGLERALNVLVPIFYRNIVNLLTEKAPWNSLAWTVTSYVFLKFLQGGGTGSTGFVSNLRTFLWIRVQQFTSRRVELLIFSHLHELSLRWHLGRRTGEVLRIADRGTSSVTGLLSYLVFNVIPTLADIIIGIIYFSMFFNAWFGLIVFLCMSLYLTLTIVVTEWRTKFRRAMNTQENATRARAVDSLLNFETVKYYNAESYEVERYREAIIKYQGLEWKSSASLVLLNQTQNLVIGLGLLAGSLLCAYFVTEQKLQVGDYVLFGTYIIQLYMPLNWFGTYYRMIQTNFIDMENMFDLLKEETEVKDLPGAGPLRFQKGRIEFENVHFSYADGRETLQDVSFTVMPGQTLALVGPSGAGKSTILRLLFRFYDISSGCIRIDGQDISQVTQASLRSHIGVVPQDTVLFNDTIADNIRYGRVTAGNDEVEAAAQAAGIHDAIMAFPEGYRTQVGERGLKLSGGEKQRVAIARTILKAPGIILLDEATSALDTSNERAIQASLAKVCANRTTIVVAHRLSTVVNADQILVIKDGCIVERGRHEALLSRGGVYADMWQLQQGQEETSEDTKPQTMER

On to `c1coc(-c2nnc3n2C2(CCCC2)Cc2ccccc2-3)c1`, for which the percent of DMSO control GFP in assay [1] was 94.2% (inactive). For the same compound, the GFP response vs DMSO in assay [2] was 114% (inactive); in assay [4], 82.5% (inactive). Moreover, the percent response of DMSO control in [3] is 97.9% (inactive). For the same compound, the GFP response, % of DMSO in assay [5] was 91.5% (inactive). The compound also gave a double positive events in assay [6] of 73.1%. In assay [6], the vesicle binding response was 279% (inactive). Also, the inhibition (usually the drop in the measured response relative to a control, in per cent) in [7] is 25.9% (inactive); in [11] it was -13.2% (inactive); in [15] it was 14% (inactive). The superoxide response (% of plate) in [8] was 91.6% (inactive). Further, the aptamer binding inhibition in [9] is 4% (inactive). For the same compound, the response in assay [10] is -2% (inactive); in assay [12], 0.46% (inactive). Further, the binding (% of control) in assay [13] was 109% (inactive). For the same compound, the efflux inhibition (fraction of control) in [14] is -0.6 (inactive). In [16], the differentiation response is 3.28% (inactive).
For the compound `C#C[C@]1(O)CC[C@H]2[C@@H]3CCc4cc(OC5CCCC5)ccc4[C@H]3CC[C@@]21C`, the percent of DMSO control GFP in [1] is 101% (inactive). Besides, the GFP response vs DMSO in [2] is 104% (inactive); in [4] it was 126% (inactive). The percent response of DMSO control in assay [3] was 88.6% (inactive). The GFP response, % of DMSO in assay [5] was 113% (inactive). Moreover, in assay [6], the double positive events came out at 62.7%. Also, in assay [6], the vesicle binding response is 213% (inactive). Besides, the inhibition is 14.2% (inactive) in assay [7], -1.15% (inactive) in assay [11] and 3% (inactive) in assay [15]. For the same compound, the superoxide response (% of plate) in assay [8] was 97.7% (inactive). In assay [9], the aptamer binding inhibition was -1% (inactive). Also, the response in [10] is -9.24% (inactive); in assay [12] it was 6.88% (inactive). Further, in assay [13], the binding (% of control) was 105% (inactive). Moreover, the efflux inhibition (fraction of control) in assay [14] was 0.38 (inactive). Further, the differentiation response in assay [16] was 0% (inactive).
For `COc1cccc(CN2C(=O)N(C(C)C)C(N(O)C(=O)NC(C)C)C2(C)C)c1OC` (stereo not given), the percent of DMSO control GFP in assay [1] is 98.2% (inactive). In addition, the GFP response vs DMSO is 103% (inactive) in assay [2] and 97.3% (inactive) in [4]. For the same compound, the percent response of DMSO control in assay [3] is 115% (inactive). For the same compound, the GFP response, % of DMSO in assay [5] was 101% (inactive). In assay [6], this compound displayed a double positive events of 67.3%. In addition, in assay [6], the vesicle binding response is 216% (inactive). For the same compound, the results for the inhibition in [7], in [11] and in assay [15] were -11.9% (inactive), -6.77% (inactive) and 26% (inactive), respectively. In addition, in assay [8], the superoxide response (% of plate) is 84.9% (inactive). Moreover, the aptamer binding inhibition in assay [9] is -1% (inactive). Further, the results for the response in [10] and in [12] were -7.26% (inactive) and -0.84% (inactive), respectively. Besides, the binding (% of control) in assay [13] was 97.4% (inactive). Further, in assay [14], the efflux inhibition (fraction of control) was -0.04 (inactive). In assay [16], the differentiation response is 7.09% (inactive).
As for `O=c1ccc2c(o1)/C(=C/C=C(Cl)Cl)CCC2`, the percent of DMSO control GFP in [1] is 101% (inactive). In addition, the GFP response vs DMSO was 101% (inactive) in assay [2] and 110% (inactive) in [4]. Moreover, the percent response of DMSO control in assay [3] was 90.1% (inactive). For the same compound, the GFP response, % of DMSO in assay [5] was 84% (inactive). This compound also displayed a double positive events in [6] of 56.9%. For the same compound, in assay [6], the vesicle binding response was 236% (inactive). Besides, the inhibition in assay [7] was -7.25% (inactive); in assay [11] it was 60.4% (active); in assay [15], 6% (inactive). Further, in assay [8], the superoxide response (% of plate) was 101% (inactive). Further, in assay [9], the aptamer binding inhibition is 2% (inactive). Further, the response in assay [10] is 62.6% (active); in assay [12], -6.24% (inactive). Also, the binding (% of control) in assay [13] was 101% (inactive). Further, in assay [14], the efflux inhibition (fraction of control) was -0.06 (inactive). In addition, the differentiation response in assay [16] was -10.4% (inactive).
With `CCOc1ccc(C(=O)NC(C)C2COc3ccccc3O2)cc1` (stereo not given), the percent of DMSO control GFP in assay [1] is 99.5% (inactive). The GFP response vs DMSO in assay [2] was 104% (inactive); in assay [4], 110% (inactive). Moreover, the percent response of DMSO control in assay [3] is 95.7% (inactive). Moreover, the GFP response, % of DMSO in assay [5] is 106% (inactive). Further, in assay [6], the double positive events amounted to 61.2%. The vesicle binding response in [6] is 111% (inactive). Further, the inhibition in assay [7] is 7.4% (inactive); in assay [11], -0.3% (inactive); in assay [15], 1% (inactive). Also, the superoxide response (% of plate) in assay [8] was 108% (inactive). For the same compound, in assay [9], the aptamer binding inhibition is 6% (inactive). In addition, the results for the response in assay [10] and in [12] were -18% (inactive) and -8.02% (inactive), respectively. For the same compound, the binding (% of control) in [13] was 106% (inactive). The efflux inhibition (fraction of control) in assay [14] is -0.17 (inactive). In assay [16], the differentiation response was 4.86% (inactive).
